Where “and” joins values, the source holds several entries; their conditions need not be identical. Equal entries are not always repeated. Inconclusive results are not listed. Entries that show only a call come without a potency. Some compounds were tested as several samples or in several runs, with calls that do not always agree. Calls of active or inactive are those of the source. Calls come from the whole dose curve; as a rule, active = well fitted inhibition curve with a large enough effect in the repeat runs; inconclusive = weak or mixed curves; inactive = flat fitted curve, though single readings scatter.

Chain of Luciferin 4-monooxygenase (Photinus pyralis) (P08659 whole entry, looked up): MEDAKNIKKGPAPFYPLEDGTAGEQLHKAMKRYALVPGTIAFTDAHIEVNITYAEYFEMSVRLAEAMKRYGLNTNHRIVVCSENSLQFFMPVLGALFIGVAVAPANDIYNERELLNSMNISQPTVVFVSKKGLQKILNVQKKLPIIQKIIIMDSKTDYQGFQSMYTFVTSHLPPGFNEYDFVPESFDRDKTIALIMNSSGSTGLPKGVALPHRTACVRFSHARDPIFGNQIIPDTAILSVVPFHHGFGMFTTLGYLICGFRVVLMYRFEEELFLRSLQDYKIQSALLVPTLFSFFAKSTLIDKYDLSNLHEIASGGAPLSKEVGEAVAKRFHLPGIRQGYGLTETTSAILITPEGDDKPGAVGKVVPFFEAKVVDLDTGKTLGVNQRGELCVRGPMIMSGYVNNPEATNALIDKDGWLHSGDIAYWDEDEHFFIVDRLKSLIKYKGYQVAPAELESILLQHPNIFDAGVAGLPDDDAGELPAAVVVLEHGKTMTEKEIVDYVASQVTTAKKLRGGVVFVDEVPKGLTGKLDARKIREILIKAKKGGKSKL

The target in this assay is Luciferin 4-monooxygenase (Photinus pyralis) (UniProt P08659). The assay is described as follows: qHTS assay to identify small molecule inhibitors of firefly luciferase (AID 1224835). Note: nearly all actives have a fitted effect of over 25% in size. Particulars: purified P. pyralis luciferase, luminescence inhibition; series mostly up to 115 µM; activity change, negative = inhibition: at the top concentration. From the text:
U.S. Tox21 Program National Center for Advancing Translational Sciences [NCATS] NIH Chemical Genomics Center [NCGC] U.S. Environmental Protection Agency [EPA] National Institutes of Environmental Health Sciences [NIEHS] National Toxicology Program [NTP] U.S. Food and Drug Administration [FDA] Tox21 Assay Overview: Firefly (Photinus pyralis) luciferase is one of the most commonly used transcriptional reporters. Firefly luciferase reporter-gene assays are generally considered one of the most sensitive assay types (Wood, 1995; Wood, 1998). However, it was initially observed, in 1991, by Thompson et al., that compounds that resemble the substrates of firefly luciferase (FLuc) can act as competitive inhibitors of the enzyme, and that these compounds, upon interaction with luciferase in the cell, can actually stabilize the protein and increase its half-life. Previous profiling work by other groups to determine the prevalence of compounds that affect FLuc enzymatic activity (PubChem AID 411) identified that ~3% of the MLSMR library (then at ~72K) inhibited FLuc. […] Thus the Tox21 10K library is profiled for activity against FLuc using a biochemical assay of purified FLuc and KM concentrations of FLuc substrates (D-luciferin and ATP).
These assay plates were then treated with 23nL of compound or DMSO using a Kalypsys pin tool, which allows for delivery of a 6-point interplate titration of each compound to the assay plate (quantitative HTS.) 1 uL of firefly luciferase mix (containing 50 mM Tris acetate, pH 7.6, 0.04 uM P. pyralis luciferase, 0.01% Tween, 0.05% BSA and dH2O) was then delivered by FRD to each well. Luciferase activity was then measured using a ViewLux CCD imager.
Background: Quantitative high-throughput screening tests each substance at several concentrations.
As for `C=CCCCCCCCCC(=O)O`, the “activity change, negative = inhibition” value is -7.3% [at 52.9 µM] (inactive).

`CC(=O)OCc1ccco1`: the Potency entry was “inactive”.

Consider `CCCCOC(=O)c1ccc(N)cc1`, for which the Potency entry is “inactive and 34.7 µM (active)”.

On to `CCCCC(C=O)CC` (stereo not given), for which the Potency entry is “inactive”.

Turning to `CCCCCCCCCCCCCCCCO`, the Potency result is “inactive”.

`CC(C)(C#N)c1cc(Cn2cncn2)cc(C(C)(C)C#N)c1`: the Potency result is “inactive”.

As to `CCO[Si](CCCN)(OCC)OCC`, the Potency entry is “inactive”.

Turning to `O=C(O)c1ccc(S(=O)(=O)N(Cl)Cl)cc1`, the Potency result is “inactive”.

On to `Nc1ccc(Cl)c(N)c1`, for which the Potency entry was “inactive”.

As to `CC(C)OP(=O)(CP(=O)(OC(C)C)OC(C)C)OC(C)C`, the Potency result is “inactive”.

Take `OCc1ccccc1`: the Potency result was “inactive”.

On to `O=C1c2ccccc2CCc2ccccc21`, for which the “activity change, negative = inhibition” value was -13.4% [at 52.9 µM] (inactive).

As for `Brc1ccc(Br)c(Br)c1`, the Potency entry is “inactive”.

In the case of `COC(=O)c1cccnc1`, the Potency entry is “inactive”.

In the case of `Nc1nc(N)nc(-c2ccccc2)n1`, the Potency entry is “inactive”.

Take `C[Si]1(C)O[Si](C)(C)O[Si](C)(C)O[Si](C)(C)O1`: the Potency entry is “inactive”.

For the compound `CCOCCOCCOCCO`, the Potency result was “inactive”.

Regarding `O=C(O)c1ccccc1C(=O)O`, the Potency result was “inactive”.

Consider `O=C(O)CCCCCCCCC(=O)O`, for which the Potency entry is “inactive”.

As for `CC(=O)c1ccc(O)cc1`, the Potency entry was “inactive”.

In the case of `O=C(OCC1CCC2OC2C1)C1CCC2OC2C1` (stereo not given), the Potency entry was “inactive”.

`CN(C)CCOC(=O)COc1ccc(Cl)cc1`: the Potency result was “inactive”.

Regarding `C=Cc1ccc(C)cc1`, the Potency entry was “inactive”.

`CCCCCCCO`: the Potency entry was “inactive”.

For `O=C(O)c1ccc(C(=O)O)c(C(=O)O)c1`, the “activity change, negative = inhibition” value is 4.19% (inactive).

As to `CCCCCCCC=O`, the Potency entry was “inactive”.

As to `CNC(=O)Oc1ccc2c(c1)[C@]1(C)CCN(C)[C@@H]1N2C`, the Potency result is “inactive”.

As to `CC(=O)OCc1ccccc1`, the Potency entry is “inactive”.

In the case of `CC(C)c1cccc(C(C)C)c1`, the Potency entry was “inactive”.

For `CC(C)CC(C)O` (stereo not given), the Potency entry is “inactive”.

In the case of `COc1ccc(N)c(C)c1`, the Potency entry was “inactive”.

`CNC(=S)N(C)C`: the Potency result was “inactive”.

Take `O=C(O)Cn1c(=O)n(Cc2ccc(Br)cc2F)c(=O)c2ccc(Cl)cc21`: the Potency entry is “inactive”.

For the compound `CCOC(=O)n1ccn(C)c1=S`, the Potency entry is “inactive”.

For `COCCCN`, the Potency entry is “inactive”.

Turning to `O=[N+]([O-])c1ccc2nc[nH]c2c1`, the Potency result was “inactive”.

Turning to `O=C1CCCC1`, the Potency result is “inactive”.

For `C=CC(=O)OCCC(=O)O`, the Potency entry was “inactive”.

As for `CC(=O)OCCOC(C)=O`, the Potency result is “inactive”.

With `CCCCCCCCCCCC(=O)OC`, the Potency entry is “inactive”.

The record behind these values is PubChem BioAssay (Tox21).
